Where “and” joins values, the source holds several entries; their conditions need not be identical. Equal entries are not always repeated. Where a structure was tested more than once in an assay, its records may differ in their call. Calls of active or inactive are those of the source. Where a call stands in place of a potency, no number is given. Unless noted, calls come from the whole dose curve; as a rule, active = well fitted curve in the direction sought with a large enough effect in the repeat runs; inconclusive = weak or mixed curves; inactive = no such curve, though single readings can be large; an effect the other way counts as inactive or inconclusive.
What was measured:
[1] = qHTS assay to identify small molecule antagonists of the thyroid receptor (TR) signaling pathway (AID 743065); note: nearly all actives have a fitted effect of over 55% in size; note: potency is the fitted concentration of half-maximal effect
Summary of the method: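 GH3.TRE-Luc rat pituitary cells (two TREs driving luciferase) were dosed with compound, then stimulated with 1 nM T3 (final) for 23.5 h at 37 C. ONE-Glo luminescence was the read-out, with CellTiter-Fluor fluorescence as the cytotoxicity counter-screen.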

[2] = qHTS assay to identify small molecule antagonists of the estrogen receptor alpha (ER-alpha) signaling pathway - cell viability counter screen (AID 743074; calls by dose curve;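 note: HEK293 cells carrying ER-alpha-UAS-bla reporter stimulated with 17beta-estradiol; nearly all actives have a fitted effect of over 45% in size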; note: potency is the fitted concentration of half-maximal effect)
[3] = target: Estrogen receptor (Homo sapiens) (UniProt P03372); assay: qHTS assay to identify small molecule agonists of the estrogen receptor alpha (ER-alpha) signaling pathway (AID 743075; calls by dose curve;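 note: HEK293 GripTite cells with ER-alpha and UAS-driven beta-lactamase reporter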; note: potency is the fitted concentration of half-maximal effect)
[4] = target: Estrogen receptor (Homo sapiens) (UniProt P03372); assay: qHTS assay to identify small molecule agonists of the estrogen receptor alpha (ER-alpha) signaling pathway using the BG1 cell line (AID 743079); note: nearly all actives have a fitted effect of over 20% in size; note: potency is the fitted concentration of half-maximal effect
[5] = qHTS assay to identify small molecule antagonists of the estrogen receptor alpha (ER-alpha) signaling pathway using the BG1 cell line - cell viability counter screen (AID 743081);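 note: compound given together with 17beta-estradiol as the ER stimulus; nearly all actives have a fitted effect of over 45% in size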; note: potency is the fitted concentration of half-maximal effect
[6] = target: Aromatase (Homo sapiens) (UniProt P11511); assay: qHTS assay to identify aromatase inhibitors (AID 743083); note: nearly all actives have a fitted effect of over 55% in size; note: potency is the fitted concentration of half-maximal effect
[7] = qHTS assay to identify aromatase inhibitors - cell viability counter screen (AID 743084);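 note: cells stimulated with testosterone during compound exposure; nearly all actives have a fitted effect of over 55% in size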; note: potency is the fitted concentration of half-maximal effect
[8] = qHTS assay to identify small molecule that activate the aryl hydrocarbon receptor (AhR) signaling pathway - cell viability counter screen (AID 743086); note: nearly all actives have a fitted effect of over 45% in size; note: potency is the fitted concentration of half-maximal effect
Summary of the method: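 HepG2-AhR-luc (HG2L7.5c1) cells, 4000/well, treated 24 h at 37 C with compound; viability measured as CellTiter-Fluor fluorescence after 30 min in the same wells as the luciferase read.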

[9] = target: Peroxisome proliferator-activated receptor gamma (Homo sapiens) (UniProt P37231); assay: qHTS assay to identify small molecule agonists of the peroxisome proliferator-activated receptor gamma (PPARg) signaling pathway (AID 743094; active = well fitted activation curve with a large enough effect in the signal ratio in the repeat runs, not every such curve was filed as active; inconclusive = weak or mixed curves, or effect the other way; inactive = no such curve, though single readings can be large or run the other way; the % refers to the signal ratio; note: potency is the fitted concentration of half-maximal effect)
Summary of the method: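 GeneBLAzer PPARg UAS-bla HEK293H cells were plated, rested 5 h, then exposed to compounds for 17 h at 37C. Beta-lactamase activity was read by LiveBLAzer B/G FRET substrate fluorescence after 1 h at room temperature.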

[10] = target: Peroxisome proliferator-activated receptor gamma (Homo sapiens) (UniProt P37231); assay: qHTS assay to identify small molecule antagonists of the peroxisome proliferator-activated receptor gamma (PPARg) signaling pathway (AID 743191; calls by dose curve; note: nearly all actives have a fitted effect of over 30% in size; note: potency is the fitted concentration of half-maximal effect)
Summary of the method: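 GeneBLAzer PPARg UAS-bla HEK293H cells, 5 h post-plating, exposed to compounds 17 h at 37C. LiveBLAzer B/G FRET substrate added for 1 h at room temperature; beta-lactamase reporter read by fluorescence intensity.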

[11] = qHTS assay for small molecule agonists of the antioxidant response element (ARE) signaling pathway (AID 743202; active = well fitted activation curve with a large enough effect in the signal ratio in the repeat runs, not every such curve was filed as active; inconclusive = weak or mixed curves, or effect the other way; inactive = no such curve, though single readings can be large or run the other way; the % refers to the signal ratio; note: potency is the fitted concentration of half-maximal effect)
Summary of the method: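 Agonist mode reporter screen: HepG2 cells with ARE-controlled beta-lactamase are incubated with test compounds for 16 h at 37 C, and beta-lactamase activity is measured as fluorescence of cleaved B/G FRET substrate.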

[12] = tested on: thyroid hormone receptor (rat, GH3 cells); assay: qHTS assay to identify small molecule agonists of the thyroid receptor (TR) signaling pathway (AID 743066; calls by dose curve)
[13] = qHTS assay to identify small molecule antagonists of the estrogen receptor alpha (ER-alpha) signaling pathway using the BG1 cell line (AID 743080; calls by dose curve;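 note: BG1 cells stimulated with 17beta-estradiol alongside compound; nearly all actives have a fitted effect of over 25% in size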; note: potency is the fitted concentration of half-maximal effect)
Summary of the method: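 Readout is ONE-Glo luminescence, taken 30 min at room temperature after reagent addition, preceded by a CellTiter-Fluor viability read; BG1-Luc-4E2 cells had received compound and 17beta-estradiol for 21.5 h at 37 C.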

[14] = target: Aryl hydrocarbon receptor (Homo sapiens) (UniProt P35869); assay: qHTS assay to identify small molecule that activate the aryl hydrocarbon receptor (AhR) signaling pathway (AID 743085); note: nearly all actives have a fitted effect of over 15% in size; note: potency is the fitted concentration of half-maximal effect;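 for activation: HG2L7.5c1 human HepG2 liver cells with stably integrated DRE-driven firefly reporter; series mostly up to about 70 µM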
Summary of the method: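 Stably transfected human liver carcinoma cells (HG2L7.5c1; 20 DRE-firefly luciferase) were incubated 5 h, dosed, and kept 24 h at 37C. Agonism was scored from increased luciferase luminescence.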

[15] = qHTS assay to identify small molecule antagonists of the peroxisome proliferator-activated receptor gamma (PPARg) signaling pathway - cell viability counter screen (AID 743194); details: Potency: co-treated with 50 nM rosiglitazone unless noted; note: nearly all actives have a fitted effect of over 55% in size; note: potency is the fitted concentration of half-maximal effect
Summary of the method: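 Cytotoxicity counter screen in PPARg-bla HEK293H cells, same wells as reporter assay. Compounds plus 50 nM rosiglitazone (final) for 17 h at 37 C, then viability read by CellTiter-Glo luminescence.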

[16] = qHTS assay for small molecule agonists of the antioxidant response element (ARE) signaling pathway - cell viability counter screen (AID 743203; calls by dose curve; note: nearly all actives have a fitted effect of over 55% in size; note: potency is the fitted concentration of half-maximal effect)
Summary of the method: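 ARE-bla HepG2 cells were plated, rested 5 h at 37C/5% CO2, then exposed to compounds in DMSO for 16 h. Viability was read as CellTiter-Glo luminescence after 30 min at room temperature, in the same wells as the ARE screen.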

[17] = qHTS assay to identify small molecule agonists of the peroxisome proliferator-activated receptor delta (PPARd) signaling pathway - cell viability counter screen (AID 743211); note: nearly all actives have a fitted effect of over 55% in size; note: potency is the fitted concentration of half-maximal effect
Summary of the method: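 In the same wells used for beta-lactamase reporter measurement, cytotoxicity is scored by CellTiter-Glo. HEK293H PPARd-bla cells receive compound for 17 h at 37C following a 5 h settling period.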

[18] = qHTS assay for small molecule activators of the heat shock response signaling pathway - cell viability counter screen (AID 743209); note: nearly all actives have a fitted effect of over 50% in size; note: potency is the fitted concentration of half-maximal effect
Summary of the method: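 HSE-bla HeLa cells plated overnight, then exposed to Tox21 compounds (23 nL in DMSO) for 5 h at 37 C. After the bla reporter read, CellTiter-Glo was added in the same wells and luminescence read after 30 min at room temperature.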

[19] = target: Estrogen receptor (Homo sapiens) (UniProt P03372); assay: qHTS assay to identify small molecule antagonists of the estrogen receptor alpha (ER-alpha) signaling pathway (AID 743069; active = well fitted curve in the direction sought with a large enough effect in the signal ratio in the repeat runs, not every such curve was filed as active; inconclusive = weak or mixed curves, or effect the other way; inactive = no such curve, though single readings can be large or run the other way; the % refers to the signal ratio; note: potency is the fitted concentration of half-maximal effect)
Summary of the method: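 Reporter cells (ER-alpha-bla, HEK293 background) are conditioned overnight in stripped-serum medium (2% charcoal-stripped FBS). Compound and 17beta-estradiol exposure runs 18 hr at 37C, 5% CO2.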

[20] = qHTS assay for small molecule activators of the heat shock response signaling pathway (AID 743210; active = well fitted activation curve with a large enough effect in the signal ratio in the repeat runs, with a control signal flat, not every such curve was filed as active; inconclusive = weak or mixed curves; the % refers to the signal ratio;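 note: HeLa cells with beta-lactamase reporter driven by heat shock elements; series mostly up to about 63 µM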)
Summary of the method: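 Quantitative high-throughput format using an engineered HeLa line in which heat shock response elements drive beta-lactamase; after 5 h with compound, cells received a B/G FRET substrate and fluorescence was read.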

Aromatase (Homo sapiens), sequence (P11511 whole entry, looked up): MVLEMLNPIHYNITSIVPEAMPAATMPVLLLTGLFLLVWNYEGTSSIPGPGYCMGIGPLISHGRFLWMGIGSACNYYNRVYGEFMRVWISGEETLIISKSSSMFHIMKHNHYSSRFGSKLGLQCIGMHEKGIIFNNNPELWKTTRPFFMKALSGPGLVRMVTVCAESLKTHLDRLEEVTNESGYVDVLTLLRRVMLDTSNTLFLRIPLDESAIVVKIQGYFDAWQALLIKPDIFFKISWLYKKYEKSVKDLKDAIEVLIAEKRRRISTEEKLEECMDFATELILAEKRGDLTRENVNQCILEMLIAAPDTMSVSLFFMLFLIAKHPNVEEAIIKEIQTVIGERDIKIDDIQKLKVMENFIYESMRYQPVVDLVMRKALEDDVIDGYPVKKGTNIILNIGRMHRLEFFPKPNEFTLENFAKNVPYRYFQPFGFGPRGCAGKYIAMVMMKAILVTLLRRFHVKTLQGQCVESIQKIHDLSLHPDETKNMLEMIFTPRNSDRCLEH
Estrogen receptor (Homo sapiens), sequence (P03372 whole entry, looked up): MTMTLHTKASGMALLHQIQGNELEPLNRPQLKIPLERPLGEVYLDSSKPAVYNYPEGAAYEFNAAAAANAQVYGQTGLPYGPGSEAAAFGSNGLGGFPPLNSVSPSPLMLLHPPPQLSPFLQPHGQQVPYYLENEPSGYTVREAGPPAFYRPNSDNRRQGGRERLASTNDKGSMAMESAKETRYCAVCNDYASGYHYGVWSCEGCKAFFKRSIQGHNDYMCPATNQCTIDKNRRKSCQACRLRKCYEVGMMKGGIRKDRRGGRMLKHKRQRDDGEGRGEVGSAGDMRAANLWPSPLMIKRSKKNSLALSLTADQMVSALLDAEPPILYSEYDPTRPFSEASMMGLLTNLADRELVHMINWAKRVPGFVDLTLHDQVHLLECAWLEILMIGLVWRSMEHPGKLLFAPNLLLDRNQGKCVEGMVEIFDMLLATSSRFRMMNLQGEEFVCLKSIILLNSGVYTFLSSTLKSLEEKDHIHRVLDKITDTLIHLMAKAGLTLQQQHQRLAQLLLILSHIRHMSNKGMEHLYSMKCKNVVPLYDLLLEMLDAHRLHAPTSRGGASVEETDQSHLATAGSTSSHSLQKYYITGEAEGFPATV
Peroxisome proliferator-activated receptor gamma (Homo sapiens), sequence (P37231 whole entry, looked up): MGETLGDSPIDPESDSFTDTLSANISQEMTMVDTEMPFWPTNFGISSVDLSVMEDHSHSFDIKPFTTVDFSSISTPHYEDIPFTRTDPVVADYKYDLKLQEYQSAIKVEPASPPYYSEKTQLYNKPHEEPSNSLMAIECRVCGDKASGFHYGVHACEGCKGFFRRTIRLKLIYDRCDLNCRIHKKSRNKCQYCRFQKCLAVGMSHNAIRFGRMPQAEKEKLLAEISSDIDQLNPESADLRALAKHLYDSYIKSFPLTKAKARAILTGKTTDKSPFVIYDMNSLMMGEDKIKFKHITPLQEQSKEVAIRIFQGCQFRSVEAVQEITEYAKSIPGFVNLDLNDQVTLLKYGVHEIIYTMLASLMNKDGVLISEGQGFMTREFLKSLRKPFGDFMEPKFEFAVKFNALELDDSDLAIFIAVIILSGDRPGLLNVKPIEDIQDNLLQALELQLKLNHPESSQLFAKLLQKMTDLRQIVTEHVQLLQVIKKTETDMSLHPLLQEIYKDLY
Aryl hydrocarbon receptor (Homo sapiens), sequence (P35869 whole entry, looked up): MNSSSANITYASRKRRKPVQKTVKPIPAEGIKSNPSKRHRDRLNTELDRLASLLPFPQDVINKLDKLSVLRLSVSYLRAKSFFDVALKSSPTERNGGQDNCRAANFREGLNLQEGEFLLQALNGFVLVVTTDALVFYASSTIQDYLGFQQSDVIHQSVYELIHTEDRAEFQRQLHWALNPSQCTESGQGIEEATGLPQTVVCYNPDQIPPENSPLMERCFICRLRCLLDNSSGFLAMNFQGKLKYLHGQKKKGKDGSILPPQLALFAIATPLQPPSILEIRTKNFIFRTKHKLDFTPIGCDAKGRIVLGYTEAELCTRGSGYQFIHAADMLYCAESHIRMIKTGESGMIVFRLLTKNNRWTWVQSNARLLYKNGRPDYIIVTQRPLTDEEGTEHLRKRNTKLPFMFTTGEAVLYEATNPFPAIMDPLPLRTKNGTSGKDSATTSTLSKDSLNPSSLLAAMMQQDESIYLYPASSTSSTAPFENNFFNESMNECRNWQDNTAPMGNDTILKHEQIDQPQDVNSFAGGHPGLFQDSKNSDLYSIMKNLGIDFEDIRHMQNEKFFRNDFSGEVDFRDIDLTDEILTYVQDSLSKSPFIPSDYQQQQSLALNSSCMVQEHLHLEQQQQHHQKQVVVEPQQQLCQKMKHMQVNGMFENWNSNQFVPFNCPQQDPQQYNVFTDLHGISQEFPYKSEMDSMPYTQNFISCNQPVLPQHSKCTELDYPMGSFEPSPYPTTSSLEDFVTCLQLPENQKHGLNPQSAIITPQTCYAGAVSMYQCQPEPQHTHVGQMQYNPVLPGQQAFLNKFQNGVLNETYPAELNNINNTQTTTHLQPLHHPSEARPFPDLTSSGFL

Row | SMILES | Potency [1] | Potency [2] | Potency [3] | Potency [4] | Potency [5] | Potency [6] | Potency [7] | Potency [8] | Potency [9] | Potency [10] | Potency [11] | outcome [12] | Potency [13] | Potency [14] | Potency [15] | Potency [16] | Potency [17] | Potency [18] | Potency [19] | Potency [20]
1 | Fc1ccc(Oc2ccnc3cc(Cl)cc(Cl)c23)cc1 | 68.6 µM (active) | inactive | inactive | inactive | inactive | inactive | inactive | inactive | 43.6 µM (active) | inactive | 12.2 µM (active) | – | – | – | – | – | – | – | – | –
2 | O=C/C(Cl)=C(/Cl)C(=O)O | 68.6 µM (active) | – | inactive | inactive | inactive | – | – | inactive | – | – | 38.5 µM (active) and 27.3 µM (active) | inactive | inactive | inactive | inactive | inactive | inactive | – | – | –
3 | O=S(=O)(c1ccc(Cl)cc1)c1ccc(Cl)cc1 | inactive | – | inactive | – | inactive | – | – | inactive | inactive | – | – | inactive | 24.6 µM (active) | inactive | – | – | – | inactive | – | –
4 | O=C(Nc1ccc2[nH]ccc2c1)c1cc2cc(F)ccc2n1Cc1cccc(F)c1 | 13.7 µM (active) | inactive | – | – | inactive | – | – | – | – | – | – | – | – | inactive | 19.5 µM (active) | 30.6 µM (active) | 24.5 µM (active) | 49 µM (active) | inactive | –
5 | Oc1ccc(C2(c3ccc(O)cc3)c3ccccc3-c3ccccc32)cc1 | 15.4 µM (active) | – | – | – | – | – | – | – | – | – | – | inactive | – | inactive | 17.4 µM (active) | 27.3 µM (active) | 43.6 µM (active) | – | – | –
6 | CC(C)[C@H](C(=O)OC(C#N)c1cccc(Oc2ccccc2)c1)c1ccc(OC(F)F)cc1 (some centres not stated) | 54.5 µM (active) | inactive | – | – | inactive | – | inactive | inactive | – | inactive | inactive | inactive | – | inactive | inactive | inactive | inactive | inactive | – | –
7 | CCCCCCCCCCCCCCCCCCn1cc[n+](C)c1 | 5.42 µM (active) | 38.7 µM (active) | inactive | – | 30.5 µM (active) | 3.83 µM (active) | 21.6 µM (active) | – | – | – | – | – | – | inactive | – | 15.3 µM (active) | 10.9 µM (active) | – | 9.72 µM [inconclusive] (active) | –
8 | CC1(c2ccc(Oc3ccccc3)cc2)OC(=O)N(Nc2ccccc2)C1=O (configuration not stated) | 1.94 µM (active) | inactive | – | – | – | 61.5 µM (active) | – | inactive | – | – | 0.615 µM (active) | – | 21.8 µM (active) | inactive | 8.76 µM (active) | – | 49.3 µM (active) | – | 17.5 µM [inconclusive] (active) | –
9 | CC(C)CCCCCCCOP(=O)(Oc1ccccc1)Oc1ccccc1 | 30.8 µM (active) | inactive | inactive | inactive | inactive | inactive | inactive | inactive | inactive | – | – | – | inactive | inactive | inactive | inactive | 27.7 µM (active) | – | inactive | inactive
10 | COP(=S)(OC)Oc1cc(Cl)c(Br)cc1Cl | 61.1 µM (active) | – | 54.9 µM [inconclusive] (active) | inactive | inactive | inactive | inactive | – | inactive | 43.6 µM (active) | – | inactive | inactive | – | 34.7 µM (active) | – | inactive | – | – | inactive
11 | O=[N+]([O-])c1cc([N+](=O)[O-])c2ccccc2c1 | inactive | – | – | – | – | – | – | inactive | – | – | – | inactive | – | 16.3 µM (active) | – | – | – | – | – | –
12 | CCCCCCCCCCCCCC[P+](CCCCCC)(CCCCCC)CCCCCC (tested in a mixture with another compound) | 1.54 µM (active) | 7.76 µM (active) | – | – | 9.69 µM (active) | 3.06 µM (active) | 6.11 µM (active) | 27.3 µM (active) | – | – | – | – | 2.73 µM (active) | inactive | 0.49 µM (active) | 10.9 µM (active) | 2.46 µM (active) | – | 0.246 µM [inconclusive] (active) | –
13 | CCCCOCN(C(=O)CCl)c1c(CC)cccc1CC | 61.1 µM (active) | inactive | inactive | – | inactive | 61.1 µM (active) | – | inactive | – | – | – | – | inactive | inactive | inactive | 48.6 µM (active) | – | – | – | –
14 | CCCCCCCCCC[N+](C)(C)CCCCCCCCCC | 5.96 µM (active) and 9.69 µM (active) | 10.7 µM (active) and 38.9 µM (active) | inactive | – | inactive | 13.3 µM (active) and 24.3 µM (active) | 21.1 µM (active) and 61.1 µM (active) | inactive | – | – | – | – | 33.5 µM (active) | inactive | 15.5 µM (active) | – | 21.9 µM (active) | – | – | –
15 | O=C(CCl)C(Cl)Cl | 12.3 µM (active) | 39.3 µM (active) | 13.9 µM [inconclusive] (active) | 24.6 µM (active) | – | 8.71 µM (active) | 8.71 µM (active) | – | – | – | – | – | – | inactive | – | 61.7 µM (active) | 17.5 µM (active) | – | – | –
16 | CCN(CC)c1c([N+](=O)[O-])cc(C(F)(F)F)c(N)c1[N+](=O)[O-] | inactive | – | 38.9 µM [inconclusive] (active) | – | inactive | 34.4 µM (active) | – | inactive | inactive | inactive | inactive | inactive | – | inactive | inactive | – | inactive | – | – | inactive
17 | [Cd+2].[Cl-].[Cl-] | 27.5 µM (active) and 38.6 µM (active) | – | – | – | – | 54.9 µM (active) and inactive | 24.5 µM (active) | 2.19 µM (active) and 3.06 µM (active) | – | – | – | inactive | – | inactive | 1.55 µM (active) | 692 nM (active) and 545 nM (active) | 2.21 µM (active) and 1.38 µM (active) | – | – | –

Reference: PubChem BioAssay (Tox21)
